Reference: PubChem BioAssay AID977606 (Broad Institute, 2014)
In all, about 1,500 compounds went through this assay and about 430 (29%) were called active. These entries were drawn from the full list. Entries with a potency or affinity are not part of this list. Unmarked numbers belong to inactive results. How the calls were made is not given here.

Assay: glucose-independent GLuc insulin release activation – cell-based, INS-1E, Gaussia luciferase, luminescence, cherry-pick, counter-screen for glucose-dependent insulin secretion activators, dose response (AID 977606);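 further: 0% = median of neutral control wells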
Conditions: INS-1E Gaussia luciferase insulin secretion, no glucose, 100% = twice neutral-control luminescence; series mostly up to 35 µM; activation: at the top concentration

Compound | activation | outcome
COc1ccc(CCNC(=O)C(=O)c2c(C)n(C)c3ccccc23)cc1OC | -5.15% | –
CCc1nc(N)nc(N)c1-c1ccc(Cl)c(N=[N+]=[N-])c1 | – | inactive
COc1ccc(C(C)=O)cc1CSCc1cc(C(C)=O)ccc1OC | 0.399% | –
CN(C)CCCN(C(=O)CCOc1ccccc1)c1nc2c(F)cccc2s1 | 22.9% | –
COc1ccc(CCNC(=O)CCn2c(=O)c3cccn3c3cccnc32)cc1OC | -8.89% | –
COc1ccc(C2=NN(C(=O)c3ccco3)C(c3cccs3)C2)cc1OC (stereo not given) | 2.94% | –
CC(=O)N1CCN(c2nnc(-c3ccccc3)c3ccccc23)CC1 | -7.28% | –
COc1ccc(-c2cnnn2-c2ccc(N)cc2)cc1OC | 14.5% | –
CCOC(=O)c1cc(-c2ccncc2)nc2c1c(C)nn2-c1ccccn1 | -12.8% | –
CCOC(=O)c1nc2nc(-c3cccs3)cc(C(F)(F)F)n2n1 | -2.27% | –
CCN(CC)C(=O)C1(P(=O)(c2ccccc2)c2ccccc2)CCC1 | 3.86% | –
CCCNC(=O)C1(C)CCCN(Cc2cccn2C)C1 (stereo not given) | 2.12% | –
CC(C)(C)c1ccc(S(=O)(=O)N2CC(C(=O)O)Oc3ccc(Cl)cc32)cc1 (stereo not given) | -17.2% | –
N#CCCCc1cc2ccccc2cn1 | -1.65% | –
Cc1cc(Br)c2c(c1)C1(OCCO1)C(=O)N2 | -15.4% | –
CCCc1c(C)c2ccc(OCC(C)=O)cc2oc1=O | 31.2% | –
CNc1nc(-c2ccccc2)cc(-c2ccccc2)n1 | -10.1% | –
CCS(=O)(=O)c1nc(S(=O)(=O)c2ccc(C)cc2)c(N2CCC(O)CC2)s1 | 5.07% | –
COc1ccc(C(C)=O)cc1Cn1cnc2c(cnn2C)c1=O | 3.6% | –
O=C(Cn1cnc2sc(-c3ccccc3)cc2c1=O)NCCc1ccccc1 | -15.1% | –
O=C(Nc1cccc(Cl)c1)c1cnn2cccnc12 | 20.9% | –
COc1ccc(/C=N/NC(=O)Cn2cnc3ccccc3c2=O)cc1OC | 6.92% | –
CCc1nc2ccc(C(=O)NCCCN(C)C)cn2c1N(C)Cc1ccc(OC)cc1 | -1.71% | –
COc1ccc(C2=NN(C(=O)c3ccco3)C(c3ccco3)C2)cc1OC (stereo not given) | -1.59% | –
O=C(CCn1ccc2cc(S(=O)(=O)N3CCCC3)ccc21)NCc1cccc(F)c1 | -20.7% | –
c1ccc(CNc2nc(Oc3ccncc3)c3sccc3n2)cc1 | -5.34% | –
Cc1cc(Cl)ccc1-c1nc(NCc2ccccc2)nc2ccsc12 | 13.2% | –
COc1ccc(C2C3CCCCC3(O)CCN2C(=O)c2cccs2)cc1 (stereo not given) | -6.6% | –

Compound | activation | outcome
CCn1c(SCc2cc(=O)[nH]c3ccccc23)nc2c1c(=O)n(C)c(=O)n2C | -0.85% | –
C=CCN(Cc1ccc(OC)c(OC)c1)C(=O)N1CCOCC1 | 5.63% | –
S=C(NCc1ccccc1)Nc1ccc2cn[nH]c2c1 | -12.7% | –
CCC(=O)Nc1nnc(Sc2ccc(N(C)C)cc2)s1 | -2.97% | –
CCSc1nnc(NC(=O)c2csc(C)c2)s1 | 3.32% | –
CCOc1ccc(CCNC(=O)CCC(=O)c2cccs2)cc1OCC | -12.3% | –
CCOC(=O)Cc1csc(NC(=O)c2ccc(OC)c(OC)c2)n1 | 6.38% | –
COCCn1c(=O)[nH]c2cc(C(=O)Nc3cc(OC)c(OC)c(OC)c3)ccc2c1=O | 8.32% | –
COCCNC(=O)CCCn1c(=O)c2ccccc2n(Cc2ccccc2C#N)c1=O | -18.3% | –
COc1ccc(CCNS(=O)(=O)c2ccc(Cl)s2)cc1OC | -2.93% | –
O=C(c1cc(-c2ccc(F)cc2)nc2ccccc12)N1CCN(C2CCS(=O)(=O)C2)CC1 (stereo not given) | 0.694% | –
O=C(Nc1ccc(C(=O)N2CCCC2)cc1)c1cccc(C(F)(F)F)c1 | 6.96% | –
CCOc1ccc(CCNC(=O)COc2cc(=O)n(C)c3ccccc23)cc1OCC | 16.5% | –
O=S1(=O)c2ccccc2OC(COCc2ccccc2)CN1C1CC1 (stereo not given) | 2.22% | –
CC(C)Oc1cccc(C(=O)C2CCCN(C(=O)CCc3cnn(C)c3)C2)c1 (stereo not given) | -11.9% | –
COc1ccc(-c2nnc3sc(-c4cccs4)nn23)cc1OC | -0.837% | –
c1csc(-c2nc(NCC3CCCO3)c3ccccc3n2)c1 (stereo not given) | 9.46% | –
Cc1cc(NC(=O)COC(=O)c2oc3c(Cl)cccc3c2C)no1 | -1.82% | –
COc1cc(/C=N/Nc2cc(C)nc(NS(=O)(=O)c3ccc(C)cc3)n2)ccc1O | -9.01% | –
CCOc1nc(NC(=O)NS(=O)(=O)Oc2ccccc2Cl)nc(-c2ccccc2)n1 | -8.66% | –
CCOc1ccccc1CNS(=O)(=O)c1cnc[nH]1 | 0.89% | –
Nc1nc(SCc2nc3scc(-c4ccccc4)c3c(=O)[nH]2)n[nH]1 | -17.5% | –
CCCC(=O)Nc1ccc(N2CCN(S(C)(=O)=O)CC2)cc1 | 14.1% | –
O=C(O)CCCNC(=O)c1nn(Cc2ccccc2)c(=O)c2ccccc12 | 1.47% | –
C/C=C/c1ccc(OCCN2C(=O)NC(C)(C)C2=O)c(OC)c1 | -4.08% | –
COc1ccc(C2=Nn3c(nnc3-c3ccccc3F)SC2)cc1OCC1CC1 | -24.7% | –
O=C(Nc1nccs1)c1cc(N2CCOCC2)nc2ccccc12 | -9.4% | –
